Source: PubChem BioAssay (NCATS)
Records with an inconclusive call do not appear. Values without a mark were called inactive. Calls of active or inactive are those of the source. The call rests on the fitted dose curve; in most records, active means well fitted cell-killing curve with a large enough effect; inconclusive means small, poorly fitted or top-dose-only effect, or effect the other way; inactive means no such curve, though single readings can be large or run the other way. Starred links: 1 amine or outer side, 2 acyl side, 3 side chain; linkers in the order of their positions; H or OH if unused. Positions of bridges follow the written chain, without caps; N, C: chain ends. Non-standard residues stand in square brackets, D forms with d. Residues, ends and D or L forms follow the SMILES beside them. Chains are numbered I, II in the order given. Actinocin(9to1) = Cc1c2oc3c(C)ccc(C(=O)[*:1])c3nc-2c(C(=O)[*:2])c(N)c1=O; NMeV = CN[CH](C(=O)O)C(C)C; Sar = CNCC(=O)O

experiment: Quantitative High-Throughput drug screen in 47 multiple myeloma cell lines against the NCATS MIPE library collection: XG1_PLB cell viability assay (AID 1919866); details: CellTiter-Glo ATP, 48 h; series mostly up to 45.8 µM; viability: at the top concentration; further: nearly all actives have a fitted effect of over 35% in size
Text: PI: Beverly A. Mock Ph.D.
Laboratory of Cancer Biology and Genetics,
Center for Cancer Research, National Cancer Institute,
National Institute of Health, Bethesda, Maryland
Drug resistance and disease progression are common in multiple myeloma (MM) patients, underscoring the need for new therapeutic combinations. […] We hypothesized that effective combinations would reduce MYC expression and enhance p16 activity. […] These preclinical data identify potentially useful drug combinations for evaluation in drug-resistant MM and reveal potential mechanisms of combined drug sensitivity.
Described herein is the primary MIPE qHTS used to cherrypick compounds. Validated compounds were then further tested for potential synergistic activiy.
[1] Peat TJ, Gaikwad SM, Dubois W, Gyabaah-Kessie N, Zhang S, Gorjifard S, Phyo Z, Andres M, Hughitt VK, Simpson RM, Miller MA, Girvin AT, Taylor A, Williams D, D'Antonio N, Zhang Y, Rajagopalan A, Flietner E, Wilson K, Zhang X, Shinn P, Klumpp-Thomas C, McKnight C, Itkin Z, Chen L, Kazandijian D, Zhang J, Michalowski AM, Simmons JK, Keats J, Thomas CJ, Mock BA. Drug combinations identified by high-throughput screening promote cell cycle transition and upregulate Smad pathways in myeloma. Cancer Lett. 2023 Aug 1;568:216284. doi: 10.1016/j.canlet.2023.216284. Epub 2023 Jun 24. PMID: 37356470; PMCID: PMC10408729.
SEQUENCE No. (e.g., 1, 2, 3, etc.); […] (e.g., Cells, Incubation, Reagent, etc.); VALUE and DESCRIPTION.
1; Cells; 5 uL; white, solid bottom 1536-well Greiner assay plate.
2; Compounds; 23 nL; Kalypsis pin tool (Wako USA) equipped with a 1536-well pin head to transfer to the assay plates.
3; Incubation; 48 hours; 37C incubation.
4; Reagent;5uL; CellTiter Glo (Promega).
5; Detector; 425V; Luminescence; Viewlux PerkinElmer.
NOTES (numbers refer to Sequence numbers above)
1. The cell-based screening methods employed in this study were like those previously published. Briefly, the corresponding myeloma cell lines were screened in 1,536-well plates with 500 cells, 5-uL per well for inhibition of cell viability (assessed by measuring ATP levels with CellTiterGlo).
2. NCATS MIPE 4.0 library of approved and investigational drugs were added using the Kalypsis pin tool. Wells treated with DMSO only for 100% viability and media only for 0% viability were used as controls.
3. The assay plates were covered and incubated for 48 hours in a 37C, 5% CO2 incubator with controlled humidity.
4. After 48 hours, CellTilter-GloTM luminescent substrate mix (Promega) reagent was added to the assay plate and plates we incubated for 5 min at room temperature.
5. Signal was measured as median relative luminescence units on a ViewLux (PerkinElmer) multiplate reader.
[1] Heske CM, Davis MI, Baumgart JT, Wilson K, Gormally MV, Chen L, Zhang X, Ceribelli M, Duveau DY, Guha R, Ferrer M, Arnaldez FI, Ji J, Tran HL, Zhang Y, Mendoza A, Helman LJ, Thomas CJ. Matrix Screen Identifies Synergistic Combination of PARP Inhibitors and Nicotinamide Phosphoribosyltransferase (NAMPT) Inhibitors in Ewing Sarcoma. Clin Cancer Res. 2017 Dec 1;23(23):7301-7311. doi: 10.1158/1078-0432.CCR-17-1121. Epub 2017 Sep 12. PMID: 28899971; PMCID: PMC6636827.
Potency means the concentration at half of the fitted maximal effect.

Compound | viability | Potency
Cc1c2oc3c(C)ccc(C(=O)NC4C(=O)NC(C(C)C)C(=O)N5CCCC5C(=O)N(C)CC(=O)N(C)C(C(C)C)C(=O)OC4C)c3nc-2c(C(=O)NC2C(=O)NC(C(C)C)C(=O)N3CCCC3C(=O)N(C)CC(=O)N(C)C(C(C)C)C(=O)OC2C)c(N)c1=O (stereo not given) (I: TVP[Sar][NMeV] / II: TVP[Sar][NMeV]; ester I:1-I:C, II:1-II:C; linker I:N-II:N via Actinocin(9to1); configuration not given here) | 2.88% | –
FC(F)(F)c1ccc(Nc2nc3ccc(Oc4ccnc(-c5ncc(C(F)(F)F)[nH]5)c4)cc3[nH]2)cc1 | – | 14.8 µM (active)
O=C(Nc1cc2cc[nH]c2cn1)c1ccccc1 | – | 16.6 µM (active)
CC[C@H]1OC(=O)[C@H](C)[C@@H](O[C@H]2C[C@@](C)(OC)[C@@H](O)[C@H](C)O2)[C@H](C)[C@@H](O[C@@H]2O[C@H](C)C[C@H](N(C)C)[C@@H]2O)[C@](C)(OC)C[C@@H](C)C(=O)[C@H](C)[C@@H](O)[C@]1(C)O | 108% | –
C=CCNc1c(O)cc2c(O)c1C[C@@H](C)C[C@H](OC)[C@@H](O)[C@@H](C)C=C(C)[C@H](OC(N)=O)[C@@H](OC)C=CC=C(C)C(=O)N2 | – | 0.418 µM (active)
Cn1cc(C2=C(c3c4n(c5ccccc35)CCC(CN)C4)C(=O)NC2=O)c2ccccc21 (stereo not given) | – | 7.43 µM (active)
COc1ccc(Nc2nccc(NCCO)n2)cc1 | 87% | –
CCN(CC)CCCCNc1ncc2c(n1)N(C)C(=O)N(c1c(Cl)c(OC)cc(OC)c1Cl)C2 | – | 13.2 µM (active)
CCOC(=O)[C@@H](N)Cc1ccc(-c2cc(O[C@H](c3ccc(Cl)cc3-n3ccc(C)n3)C(F)(F)F)nc(N)n2)cc1 | – | 23.5 µM (active)
CC(=O)[C@]1(O)Cc2c(O)c3c(c(O)c2[C@@H](O[C@H]2C[C@H](N)[C@@H](O)[C@H](C)O2)C1)C(=O)c1ccccc1C3=O | – | 0.166 µM (active)
COc1cc2c(cc1O)CCC1C2CC[C@@]2(C)C1CC[C@@H]2O (stereo not given in full) | – | 0.662 µM (active)
CC(=O)O[C@@]12CO[C@H]1C[C@H](O)[C@@]1(C)C(=O)[C@H](O)C3=C(C)[C@@H](OC(=O)C(O)[C@@H](NC(=O)OC(C)(C)C)c4ccccc4)C[C@@](O)([C@@H](OC(=O)c4ccccc4)[C@@H]21)C3(C)C (stereo not given in full) | 25.5% | –
C[C@@H](Oc1ccc2[nH]nc(C=Cc3cnn(CCO)c3)c2c1)c1c(Cl)cncc1Cl | – | 0.0935 µM (active)
N#CC(=C(O)c1ccc(Cl)cc1Cl)c1nc2cc(Cl)ccc2c(=O)[nH]1 | 91.7% | –
C[C@H]1C[C@H]2[C@@H]3CCC4=CC(=O)C=C[C@]4(C)[C@@H]3C(=O)C[C@]2(C)[C@@]1(O)C(=O)CO | 99.1% | –
CC(C)(C)c1nc2c3cc[nH]c(=O)c3c3cc(F)ccc3c2[nH]1 | – | 0.743 µM (active)
CC(C)(O)[C@H]1CC[C@@](C)([C@H]2[C@@H](O)C[C@@]3(C)[C@@H]4C[C@H](O[C@@H]5O[C@H](CO)[C@@H](O)[C@H](O)[C@@H]5O)[C@H]5C(C)(C)[C@@H](O[C@@H]6OC[C@@H](O)[C@H](O)[C@@H]6O)CC[C@@]56C[C@@]46CC[C@]23C)O1 | 120% | –
OCCNC1CCCc2c1[nH]c1ccc(-c3ccccc3)cc21 (stereo not given) | – | 9.35 µM (active)
CC(=O)OCC(=O)[C@@]1(O)CC[C@H]2[C@@H]3CCC4=CC(=O)CC[C@]4(C)[C@@H]3C(=O)C[C@@]21C | 102% | –
N=c1ccn2c(n1)O[C@H]1[C@@H](O)[C@@H](CO)O[C@H]12 | – | 5.9 µM (active)

Compound | viability | Potency
C=C1CCC2[C@](C)(CO)C(O)CC[C@]2(C)C1CC=C1C(=O)OCC1O (stereo not given in full) | 110% [at 92.2 µM] | –
CC(C)N(CC[C@H](c1ccccc1)c1cc(CO)ccc1O)C(C)C | 139% | –
C=C1C[C@@]2(O)O[C@@]3(C[C@H]2C(C)C)[C@H](C)CC[C@H]13 | 105% | –
CCCCCCCCCCCC(CC1OC(=O)C1CCCCCC)OC(=O)C(CC(C)C)NC=O (stereo not given) | 107% | –
CCc1c(O)cc(O)c(C(=O)c2ccc(OCCN3CCOCC3)c(OC)c2)c1CC(=O)N(CCOC)CCOC | – | 1.18 µM (active)
NC(=O)Nc1sc(-c2ccc(F)cc2)cc1C(N)=O | – | 0.0469 µM (active)
CNC(=O)c1ccc(Nc2cc(Nc3ccccc3S(=O)(=O)C(C)C)c3cc[nH]c3n2)nc1 | – | 0.296 µM (active)
Cc1ccc(-n2[nH]c(C)c(N=Nc3cccc(-c4cccc(C(=O)O)c4)c3O)c2=O)cc1C | – | 23.5 µM (active)
COc1ccc([C@@H]2CNC(=O)C2)cc1OC1CCCC1 | – | 2.64 µM (active)
OCCN1C[C@H](O)[C@@H](O)[C@H](O)[C@@H]1CO | 111% | –
COc1cc(C(=O)NC2CCN(C)CC2)ccc1Nc1ncc2c(n1)N(C1CCCC1)CCC(=O)N2C(C)C | – | 20.9 µM (active)
COC1=C(OC)C(=O)C(CC=C(C)CCC=C(C)CCC=C(C)CCC=C(C)CCC=C(C)CCC=C(C)CCC=C(C)CCC=C(C)CCC=C(C)CCC=C(C)C)=C(C)C1=O | 113% | –
O=C(Nc1nnc(-c2ccco2)o1)c1cc(-c2ccccc2)nc2ccccc12 | – | 13.2 µM (active)
O=C1NC(=O)[C@@H](c2cn3c4c(cccc24)CCC3)[C@H]1c1c[nH]c2ccccc12 | – | 0.0332 µM (active)
COc1cccc2c1C(=O)c1c(O)c3c(c(O)c1C2=O)C[C@@](O)(C(=O)CO)C[C@@H]3O[C@H]1C[C@H](N)[C@H](OC2CCCCO2)[C@H](C)O1 (stereo not given in full) | – | 1.87 µM (active)
NC(=O)Nc1cc(-c2ccc(CN3CCOCC3)cc2)sc1C(N)=O | – | 0.132 µM (active)
CN(C)c1ccc2cc(C(=O)N[C@@H](CCCN=C(N)CCl)C(=O)NCc3ccccc3)ccc2c1 | – | 1.18 µM (active)
C=Cc1c(C)c2cc3nc(cc4[nH]c(cc5nc(cc1[nH]2)C(C)=C5CCC(=O)O)c(CCC(=O)OC)c4C)[C@@]1(C)C3=CC=C(C(=O)OC)[C@H]1C(=O)OC | – | 0.0935 µM (active)
Oc1ccc(-c2ccc(-c3cc(Nc4cccc(CNC5CC5)c4)n[nH]3)cc2)c(O)c1 | – | 0.526 µM (active)
C[C@@]12C(=O)OC(=O)[C@@]1(C)C1CCC2O1 | – | 2.64 µM (active)
